# Compound activity as filed in PubChem.
# AmpC inh detg: AmpC beta-lactamase inhibition with detergent present; P00811; AmpC hydrolysis of nitrocefin, absorbance 480 nm, 0.01% Triton; Potency, µM (titrated, usually from 114 µM), for the others: top-dose activity change, negative = inhibition, hits mostly inhibitors; 0.041% of 370,000 active;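 further: potency means the concentration at half of the fitted maximal effect; 0% = no-compound wells and -100% = no-enzyme wells; nearly all actives have a fitted effect of over 25% in size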
# Target sequence (P00811 whole entry, looked up): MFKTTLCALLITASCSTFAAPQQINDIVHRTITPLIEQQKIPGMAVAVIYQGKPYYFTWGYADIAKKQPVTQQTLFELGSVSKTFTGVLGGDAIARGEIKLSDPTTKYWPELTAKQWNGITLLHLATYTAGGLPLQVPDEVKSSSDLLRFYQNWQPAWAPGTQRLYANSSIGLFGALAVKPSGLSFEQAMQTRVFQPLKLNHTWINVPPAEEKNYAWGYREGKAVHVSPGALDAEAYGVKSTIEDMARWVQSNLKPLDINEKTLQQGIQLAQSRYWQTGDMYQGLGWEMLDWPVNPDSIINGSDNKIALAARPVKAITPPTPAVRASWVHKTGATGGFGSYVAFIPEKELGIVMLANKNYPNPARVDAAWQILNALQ
#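 20 mM phosphate pH 7.0 + 0.01% (detergent screen) or 0.0001% Triton X-100; 5.3 nM AmpC reagent; cpd preinc 15 min RT; nitrocefin (800 uM stock) to start; A480 q20 s × 4 min; Activity was normalised to no-enzyme and no-compound control wells.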
# AmpC no deterg: AmpC beta-lactamase inhibition without detergent; P00811; AmpC nitrocefin hydrolysis, absorbance 480 nm, 0.0001% Triton; Potency, µM (top dose mostly 57.1 µM), for inactives: top-dose activity change, negative = inhibition, actives largely listed as inhibitors; 0.52% of 330,000 active;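 further: potency means the concentration at half of the fitted maximal effect; plate controls were no compound for no effect and no enzyme for full effect; nearly all actives have a fitted effect of over 20% in size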
#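 AmpC (5.3 nM in the dispensed reagent) in 20 mM phosphate pH 7.0 with 0.01% (detergent screen) or 0.0001% Triton X-100 was preincubated with compounds for 15 min at room temperature. Nitrocefin was then added from an 800 uM solution, and hydrolysis was followed at 480 nm.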
# SARS PLpro yeast: blocks SARS-CoV papain-like protease in a yeast assay; S. cerevisiae expressing SARS-CoV PLpro, growth rescue; Potency, µM (highest dose often 32.9 µM), without a hit: at the highest dose activity, positive = growth rescue, most hits filed as activators; 0.19% of 330,000 active; calls by dose curve; further: potency means the concentration at half of the fitted maximal effect; 0% is about no effect; nearly all actives have a fitted effect of over 55% in size
# Shiga toxin inh: Shiga toxin inhibition; Vero cells, Shiga toxin protein synthesis inhibition reporter; 9.2% of 290,000 active; inhibition, % at 38.7 µM; in the data active means inhibition mostly above about 28%, no sharp cut-off; inactive means mostly below about 43%; further: 0% is about no effect
# AMA1 RON2 block: inhibitors of Plasmodium falciparum AMA1-RON2 interaction; AlphaScreen AMA1-biotinylated RON2 peptide binding; Potency, µM (series often up to 58.2 µM), without a hit: at the top dose activity change, negative = inhibition, actives largely listed as inhibitors; 0.2% of 360,000 active;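 further: potency means the concentration at half of the fitted maximal effect; 0% = vehicle wells and -100% = peptide control; nearly all actives have a fitted effect of over 45% in size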
#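 AMA1 (3D7) with his tag at 25 nM final met compounds first, then biotinylated RON2 peptide at 25 nM; detection used donor plus acceptor beads, 10 µg/mL apiece, read by AlphaScreen after 30 min at room temperature.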
# CHX counter: counter-screen for Shiga toxin inhibitors: cycloheximide protein synthesis inhibition; cell reporter, cycloheximide protein synthesis inhibition counterscreen; max response, %; 12% of 300,000 active; in the data active means max response mostly above about 13%, no sharp cut-off; inactive means mostly below about 14%; further: read at 38.3 µM for the half of the compounds with a filed dose; 0% is about no effect
# The depositor's hits bear a star; ? = inconclusive; . = no result given; + = active, no number; [ ] = dose if it differs, or a comment. Many of the other results were omitted from the sample, so hits are more common in it than they were. Unless noted, the call rests on the fitted dose curve; in most records, active means well fitted curve in the direction sought with a large enough effect; inconclusive means small, poorly fitted or top-dose-only effect, or another doubt; inactive means no such curve, though single readings can be large; an effect the other way counts as inactive or inconclusive.
SMILES,AmpC inh detg,AmpC no deterg,SARS PLpro yeast,Shiga toxin inh,AMA1 RON2 block,CHX counter
N#Cc1cc(-c2ccccc2)cnc1Sc1ccccc1,-10%,-25%,-6%,55*,50%,27*
CCCc1sc(N/N=C/c2ccccn2)nc1-c1ccc(F)cc1,1%,17%,-32%,52*,-12%,25*
c1ccc(-c2ccc(-c3nc(-c4ccccn4)no3)cc2)cc1,-1%,63%,-35%,-6,60%,-8
O=C(COc1ccccc1)N1CCN(C(=O)c2ccc([N+](=O)[O-])cc2)CC1,2%,-10%,0%,36,-2%,48*
COc1ccc(NC(=O)c2ccccc2NC(=O)CSc2ccccc2)cc1,-5%,-33%,12%,-4,?,0
Cc1ccc(C)c(NC(=O)CSc2nnc(-c3ccccc3)o2)c1,?,40µM*,0%,11,6%,4
O=C(Nc1ccccc1)C1=C[C@@H](C2CC2)C[C@@H](OCc2ccc(CO)cc2)O1,-7%,0%,-2%,47*,11%,35*
Cc1cc(C)nc(NC(=S)NC(=O)c2ccccc2)n1,?,-17%,2%,18,38%,2
O=C(C1=NNCC1c1ccc(Cl)cc1)C1CO1 (stereo not given),-1%,-11%,-2%,-15,-1%,1
N#C/C(=C\c1c(N2CCCCCC2)nc2ccccn2c1=O)C(=O)NCc1ccco1,0%,15%,-1%,41,-8%,38*
CCc1ccc(C(=O)OCC(=O)NC2CCCC2)cc1,-4%,0%,1%,45,-1%,30*
O=C(Nc1ccc(F)cc1)c1nsc(Cl)c1Cl,4%,-17%,-7%,68*,12%,29*
Cc1ccc(NCc2nc3ccccc3n2CCOc2ccccc2)cc1,?,-43%,-74%,121*,5%,76*
Cc1ccc(OCC(=O)Nc2ccc3c(c2)OCO3)cc1C,5%,-14%,-3%,29*,0%,25*
CN1CCN(c2ccc(NC(=O)c3ccccc3Br)cc2)CC1,-12%,-15%,4%,+,1%,18*
CC(C)OCCCNC(=O)c1ccc(NC(=O)C2CCCO2)cc1 (stereo not given),?,2%,-2%,-5,2%,8
C/C(=N\Nc1cccc(C(=O)O)c1)c1ccc(Cl)s1,?,-19%,-16%,121*,-6%,68*
O=C(Nc1ccc(N2CCN(C(=O)c3ccccc3)CC2)cc1)c1cccnc1,-7%,2%,-4%,-5,-26%,-6
Cc1c(C)n(CCc2ccccc2)c2ncnc(NCCCN(C)C)c12,-1%,73%,2%,28*,-22%,18
Cc1ccc(NC(=O)CCS(=O)(=O)c2ccc3nc(C)sc3c2)c(C)c1,0%,.,.,.,.,.
COc1ccc(-c2nnc(SC(C)C(=O)Nc3cccc(Cl)c3)o2)cc1 (stereo not given),?,0%,-18%,66*,1%,25
CC(C)(C)c1ccc(SCCc2cccnc2)cc1,-1%,2%,-1%,110*,18%,44*
O=C(c1cc2cc(Br)ccc2[nH]1)N1CCC2(CC1)OCCO2,2%,33%,-3%,46,3%,28*
NNC(=O)c1[nH]c2ccccc2c1-c1ccccc1,-10%,6.3µM*,0%,-13,77%,-6
Cc1occc1C(=O)NNC(=S)NC(=O)COc1ccc(Cl)cc1Cl,3%,-43%,2%,42,59%,26*
SMILES,AmpC inh detg,AmpC no deterg,SARS PLpro yeast,Shiga toxin inh,AMA1 RON2 block,CHX counter
COc1ccc(F)cc1S(=O)(=O)NCCc1sc2nc(-c3ccc(F)cc3)nn2c1C,-1%,.,.,.,.,.
CCC(NC(=O)c1cc(COc2cncc(Cl)c2)on1)c1ccc(C)cc1 (stereo not given),3%,-8%,8%,17,-12%,-2
COc1cc(/C=C2\SC(=S)N(NC(=O)c3ccc(O)cc3)C2=O)ccc1O,-3%,-47%,1%,8,?,7
CC(C)c1nc(C#N)c(NN)o1,-4%,-18%,-2%,116*,82%,49*
C#CCOCCOCCOCCNc1nc(N2CCN(C(=O)[C@H]([C@@H](C)CC)n3cc(CCCCN)nn3)CC2)nc(N2CCN(C(=O)[C@H](CCCCN)n3cc(CCCC)nn3)CC2)n1,1%,222%,4%,.,-9%,.
COC(=O)c1cc(COC(=O)c2nc3nccc(C)n3n2)oc1C,-2%,-13%,0%,-6,3%,-2
CC(CN1CCOCC1)OC(=O)C(C)(c1ccccc1)c1ccccc1 (stereo not given),-6%,113%,-20%,-7,-18%,0
Oc1cc2c(cc1CN1CCN(c3ccc(F)cc3)CC1)OCO2,?,-18%,1%,-13,32µM*,-6
CC(C)CC(=O)Nc1ncc([N+](=O)[O-])s1,-8%,-32%,0%,84*,25%,41*
COc1ccc(-c2noc(COc3ccccc3OC)n2)cc1OC,?,99%,-1%,50*,0%,13*
CC(C)C[C@@H](CNCC(=O)[C@H](C)NC(=O)c1[nH]cnc1C(=O)N[C@@H](C)CN)NC(=O)c1nc[nH]c1C(=O)N[C@@H](C)C(=O)O,.,.,.,.,0%,.
Oc1ccc(/C=N/Nc2ccccc2)cc1,2%,-39%,-1%,24,-9%,1
C=CCNC(=S)NNC(=O)c1ccc(OCCC)cc1,-1%,-19%,23%,16,2%,0
Cc1ccc(C(=O)Cn2c(NCCO)nc3ccccc32)cc1,-15%,3%,?,35,1%,-1
COc1ccccc1Cn1c(-c2ccco2)nc2nc3ccccc3nc21,.,.,.,.,-1%,.
O=C(Nc1ccccc1)OCCc1ccccc1,.,.,.,.,52%,.
O=C1/C(=C/c2ccncc2)SC(=S)N1Nc1ccccc1,7%,-32%,-4%,5,24%,11
COc1ccc(/C=C(\CC(=O)O)c2nc3ccccc3o2)cc1,3%,-23%,-13%,108*,1%,39*
O=C(O)c1cccc(NC(=O)c2cccc(S(=O)(=O)Nc3cccc(C(=O)O)c3)c2)c1,8%,.,.,.,.,.
N#CCCC(CCC#N)C1=NCCc2ccccc21,-7%,-8%,1%,12,6%,-1
CCN(CC)C(=O)COC(=O)c1cc(-c2ccc(OC)cc2)nc2ccccc12,6%,159%,-6%,35,38%,23*
CC(/C=N/NC(=O)c1ccccc1F)=C\c1ccccc1,-12%,-25%,-11%,107*,-14%,47*
CC(=O)Nc1ccc(C2Nc3cc(C)c(C)cc3NC3=C2C(=O)CC(C)(C)C3)cc1 (stereo not given),-13%,-23%,3%,40*,-5%,36*
